# Experimental data reported in PubChem BioAssay (Tox21).
# Records with an inconclusive call do not appear. Where a call stands in place of a potency, no number is given. Active and inactive are the calls of the source. The call rests on the fitted dose curve; in most records, active means well fitted activation curve with a large enough effect in the signal ratio in the repeat runs, with a control signal flat (not every such curve was filed as active); inconclusive means weak or mixed curves; inactive means flat fitted curve, though single readings scatter; the % refers to the signal ratio.
# Assay: qHTS assay for small molecule activators of the heat shock response signaling pathway (AID 743210);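 on activation: HeLa cells with beta-lactamase reporter driven by heat shock elements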
# Details: HeLa HSE-bla reporter, beta-lactamase ratio, 5 h; series mostly up to 62.6 µM
# Outline: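 HeLa HSE-bla cells, overnight plating; cpd in DMSO 5 h, 37 C; LiveBLAzer B/G FRET substrate 2.5 h RT; fluorescence intensity read.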
# Potency means the concentration at half of the fitted maximal effect.
row,SMILES,Potency
1,CC1CC(C)C(=O)C1=O (configuration not stated),inactive
2,O=C=Nc1cccc(C(F)(F)F)c1,inactive
3,CCCCCCCCN,inactive
4,CCC=CC#N,inactive
5,CC(C)=CCC1C(=O)N(c2ccccc2)N(c2ccccc2)C1=O,28.7 µM (active)
6,C=C1CCC2CC1C2(C)C (configuration not stated),inactive
7,Cc1ccc(OC(=O)c2ccccc2O)cc1,inactive
8,O=C(O)CCC(=O)C(=O)O,inactive
9,C=C1c2cccc(O)c2C(O)=C2C(=O)[C@]3(O)C(O)=C(C(N)=O)C(=O)[C@@H](N(C)C)[C@@H]3[C@@H](O)[C@H]12,inactive
10,Cc1cscn1,inactive
11,CCC(OCCCOC)OC(C)=O (configuration not stated),inactive
12,CC/C=C1/OC(=O)c2ccccc21,inactive
13,COc1cc(N)c(Cl)cc1C(=O)NC1CCN(CCCOc2ccc(F)cc2)CC1OC (configuration not stated),inactive
14,C=C(C)C(=O)OCCOCCOC(=O)C(=C)C,inactive
15,CC(=O)Oc1ccc([N+](=O)[O-])cc1CCl,inactive
16,O=C(Nc1cccc2c(=O)cc(-c3nn[nH]n3)oc12)c1ccc(OCCCCc2ccccc2)cc1,inactive
17,Cc1ccccc1N=C(N)Nc1ccccc1C,inactive
18,CCOC(=O)OC(C)OC(=O)[C@@H]1N2C(=O)[C@@H](NC(=O)[C@H](N)c3ccccc3)[C@H]2SC1(C)C (some centres not stated),inactive
19,CC(C)c1nc(CN(C)C(=O)N[C@H](C(=O)N[C@@H](Cc2ccccc2)C[C@H](O)[C@H](Cc2ccccc2)NC(=O)OCc2cncs2)C(C)C)cs1,inactive
20,O=C(/C=C/c1ccccc1)OCCc1ccccc1,inactive
21,CN1C(=O)OC(C)(C)C1=O,inactive
22,CC1CC(OC(=O)C(O)c2ccccc2)CC(C)(C)N1C (configuration not stated),inactive
